From PubChem BioAssay (NCI)
“And” between values parts separate entries of the source, which are not always exact repeats. Equal values may be shown once. The panel holds about 83,000 compounds, 20% with a hit somewhere; the sample as a whole holds those more often.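 Treatment: one concentration, 48 hours, 96-well format. Scoring: percent growth, with anything below 10 considered active.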 Values without a mark were called inactive. The source made the active and inactive calls.

The compounds below were run on KM12 colon (assay: NCI-60 one-dose screen, 48 h (100 = growth as untreated, 0 = no growth, -100 = all killed)). Details: 10 µM unless noted.

Row | SMILES | growth
1 | Cn1cnc([N+](=O)[O-])c1Sc1ncn[nH]1 | 107%
2 | CCc1cc(C)cc(O)c1 | 114%
3 | CCCCOc1ccc(Nc2cc(Cl)ccc2C(=O)O)cn1 | 118% and 103%
4 | Nc1ncnc2c1ncn2C1OC(COP(=O)(O)O)C(O)C1O (stereo not drawn) | 111%
5 | CC1CCC(C(C)C)C(NNC(N)=O)C1 (stereo not drawn) | 94%
6 | COc1ccc(N/C=C/C2=[N+](C)c3ccccc3C2(C)C)c(OC)c1 | 103%
7 | O=C1OC(c2ccccc2)=N/C1=C\c1ccccc1 | 108%
8 | C/C(=C\c1ccccc1)c1ccccn1 | 95.5%
9 | COc1cc(C(O)C2C(=O)OCC2C2(c3ccc4c(c3)OCO4)SCCCS2)cc(OC)c1OC (stereo not drawn) | 96.2%
10 | CC1(C)COC(=S)N1 | 112%
11 | Brc1ccc(SSc2ccc(Br)cc2)cc1 | 57.4%
12 | CC(C)(O)C(=O)O | 107%
13 | O=[N+]([O-])c1cccc(SSc2cccc([N+](=O)[O-])c2)c1 | 107%
14 | OCCN1CCCCCCC1 | 110%
15 | c1ccc(-c2nc3ccccc3s2)cc1 | 95.4%
16 | CCOC(=O)c1c(C)cc(=O)oc1C | 110%
17 | CC(=O)NCC(=O)c1ccc([N+](=O)[O-])cc1 | 103%
18 | Fc1ccc([I+]c2ccc(F)cc2)cc1 | 54.5%
19 | Cc1cc2ccccc2cn1 | 106% and 108%
20 | O=c1n(CC2CO2)c(=O)n(CC2CO2)c(=O)n1CC1CO1 (stereo not drawn) | 90.3%
21 | Nc1ccc2c(O)cc(S(=O)(=O)O)cc2c1 | 120% and 103%
22 | O=C1CSC2=NCCN12 | 89.8% and 123%
23 | O=C1c2c(O)ccc(O)c2C(=O)c2c(NCCNCCO)ccc(NCCNCCO)c21 | -11.4% (active) and -25.6% (active)
